In PubChem BioAssay:
A number with no mark means an inactive call.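 The calls were made as follows, unless noted: active = at least 20% inhibition of 6-phosphogluconate dehydrogenase activity; inactive = the rest.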

System: Hepatitis C virus NS3 helicase
Assay: HCV NS3 helicase inhibitors, primary screen, biochemical, fluorescence polarization, LOPAC1280 library (AID 687035; in the data active = inhibition above about 37%)
Conditions: Purified HCV NS3 helicase, Cy5-dT15 ssDNA binding fluorescence polarization; hits give high values; concentration not given here
For O=C(O)c1cc([N+](=O)[O-])ccc1NCCCc1ccccc1, the inhibition was -4%.
Work on O=c1c(-c2ccc(O)cc2)coc2cc(O)ccc12 yielded an inhibition of -4%.
Molecule CC(CCc1ccc(O)cc1)NCCc1ccc(O)c(O)c1 (configuration not stated) has an inhibition of -1%.
In the case of NC(=O)c1cccc(N)c1, the inhibition was 0%.
CCN1CCCC1CNC(=O)c1cc(S(N)(=O)=O)ccc1OC (configuration not stated) gave an inhibition of -1%.

System: not listed separately
Assay: Cy5 fluorescence quenching or enhancement artefacts, artefact control for HCV NS3 helicase inhibitor project, biochemical, LOPAC1280 (AID 687037; call rule not given here)
Conditions: Cy5-DNA-NS3h complex fluorescence interference counterscreen
With O=C(O)c1cc([N+](=O)[O-])ccc1NCCCc1ccccc1 the fluorescence ratio (interference) was 1.
Work on O=c1c(-c2ccc(O)cc2)coc2cc(O)ccc12 yielded a fluorescence ratio (interference) of 1.
For CC(CCc1ccc(O)cc1)NCCc1ccc(O)c(O)c1 (configuration not stated), the fluorescence ratio (interference) was 1.
Molecule NC(=O)c1cccc(N)c1 has a fluorescence ratio (interference) of 1.
In the case of CCN1CCCC1CNC(=O)c1cc(S(N)(=O)=O)ccc1OC (configuration not stated), the fluorescence ratio (interference) was 1.1.

Target: 6-phosphogluconate dehydrogenase, decarboxylating (Homo sapiens) (UniProt P52209)
Sequence (P52209 whole entry, looked up): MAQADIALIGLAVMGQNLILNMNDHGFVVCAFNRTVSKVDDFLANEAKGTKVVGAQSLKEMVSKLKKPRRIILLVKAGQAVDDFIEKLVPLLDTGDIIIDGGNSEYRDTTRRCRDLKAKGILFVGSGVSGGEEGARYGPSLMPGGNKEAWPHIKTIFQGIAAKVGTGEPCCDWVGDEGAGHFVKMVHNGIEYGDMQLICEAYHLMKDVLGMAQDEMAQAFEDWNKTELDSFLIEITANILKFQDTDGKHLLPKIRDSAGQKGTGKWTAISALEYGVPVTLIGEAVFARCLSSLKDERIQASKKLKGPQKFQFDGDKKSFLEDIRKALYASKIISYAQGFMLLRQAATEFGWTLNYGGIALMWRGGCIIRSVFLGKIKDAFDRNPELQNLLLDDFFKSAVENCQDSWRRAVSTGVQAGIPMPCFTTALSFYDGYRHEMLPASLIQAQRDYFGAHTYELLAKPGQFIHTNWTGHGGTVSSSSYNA
Assay: 6PGD enzyme inhibitors, primary screen, biochemical, human, recombinant enzyme, NADPH absorbance (AID 1159550)
Conditions: recombinant 6PGD, NADPH absorbance 341 nm; at 10 µM; hits give high values
With COc1cc(O)c(C(C)=O)c(OC)c1 the inhibition was 0.271%.
Molecule COc1c2ccoc2c(OC)c2oc(=O)ccc12 has an inhibition of 6.1%.
For NC(Cn1ccc(=O)c(O)c1)C(=O)O (configuration not stated), the inhibition was 17.3%.
With N#Cc1ccc2c(c1)N(CCCN1CCC(O)CC1)c1ccccc1S2 the inhibition was -2.33%.
With O=C(O)c1cc([N+](=O)[O-])ccc1NCCCc1ccccc1 the inhibition was 11.2%.
Oc1cc(O)c2c(c1)O[C@H](c1cc(O)c(O)c(O)c1)[C@H](O)C2 showed an inhibition of -13.7%.
With O=c1c(-c2ccc(O)cc2)coc2cc(O)ccc12 the inhibition was 6.36%.
With O=c1[nH]c2cc(Cl)c(Cl)cc2[nH]c1=O the inhibition was 1.1%.
Work on O=C(O)CCCCCCCCCCCCC1C=CCC1 (configuration not stated) yielded an inhibition of -14%.
For CC(CCc1ccc(O)cc1)NCCc1ccc(O)c(O)c1 (configuration not stated), the inhibition was 1.78%.
With CC(C)=CCc1c2c(c3occ(-c4ccc(O)c(O)c4)c(=O)c3c1O)C=CC(C)(C)O2 the inhibition was 10.7%.
Molecule NC(=O)c1cccc(N)c1 has an inhibition of 10.1%.
In the case of COc1ccc([C@H]2Oc3cc(OC)cc(OC)c3C[C@H]2O)cc1, the inhibition was -0.838%.
In the case of CCN1CCCC1CNC(=O)c1cc(S(N)(=O)=O)ccc1OC (configuration not stated), the inhibition was -9.64%.
COc1c(OC)c2occc2c2oc(=O)ccc12 gave an inhibition of -3.21%.
Work on NC1(C(=O)O)CCCC1 yielded an inhibition of -12.6%.
COc1ccc(C(=O)CC(=O)O)c2c1C=CC(C)(C)O2 showed an inhibition of 10.2%.
Molecule COC1=CC(=O)C=C(OC)C1=O has an inhibition of 1.73%.
For CCOC(=O)[C@H](CCc1ccccc1)N[C@H](C)C(=O)N1C2CCCCC2C[C@H]1C(=O)O (some centres not stated), the inhibition was 7.88%.
In the case of CON, the inhibition was 3.11%.
Work on COc1c2ccoc2nc2c(OC)c(OCC(O)C(C)(C)O)ccc12 (configuration not stated) yielded an inhibition of -4.68%.
C=NC(C(=O)NC1C(=O)N2C1SC(C)(C)C2C(=O)O)c1ccccc1 (configuration not stated) gave an inhibition of -2.44%.
For O=C1C=CC(=C(c2ccc(O)cc2)c2ccc(O)cc2)C=C1, the inhibition was 7.03%.
COc1cc(OC)c2ccc(=O)oc2c1 gave an inhibition of 9.07%.
With O=C1c2ccc(O)c(O)c2C(=O)c2c(O)ccc(O)c21 the inhibition was 4.26%.
COc1cc(C)c2c(=O)cc(-c3ccccc3)oc2c1 showed an inhibition of 5.95%.
Work on Cc1cc(=O)oc2c(O)c(O)ccc12 yielded an inhibition of -1.28%.
With COc1ccc2c(c1)OC1(O)COc3cc(OC)c(OC)cc3C1=C2 (configuration not stated) the inhibition was -7.74%.
For O=C(O)c1cc(=O)c2cccc(O)c2[nH]1, the inhibition was 4.89%.
C[C@]12CCC3c4ccc(OS(=O)(=O)O)cc4CCC3C1CC[C@H]2O (some centres not stated) gave an inhibition of 3.17%.
With O=C(O)c1cc2ccccc2[nH]1 the inhibition was 0.53%.
With NC1=NCCN1CC(=O)O the inhibition was -2.27%.
Molecule CC(C)[C@@H]1CC[C@@H](C)CC1=O has an inhibition of 15.9%.
C[C@@]12C(=O)OC(=O)[C@]1(C)[C@H]1CC[C@@H]2O1 gave an inhibition of -26.6%.
CCCC(=O)Nc1ncnc2c1ncn2[C@@H]1O[C@@H]2COP(=O)(O)O[C@H]2[C@H]1OC(=O)CCC gave an inhibition of 10.5%.
With COc1ccc2c(c1)OC/C(=C\c1ccc(OC)c(O)c1)C2=O the inhibition was -46%.
CC(=O)c1c(O)c(C)c(O)c2c1OC1=CC(=O)C(C(C)=O)C(=O)C12C (configuration not stated) showed an inhibition of -11.1%.
In the case of O=C(/C=C/c1ccccc1)c1ccc(O[C@@H]2O[C@H](CO)[C@@H](O)[C@H](O)[C@H]2O)cc1O, the inhibition was 4.22%.
Work on CCOC(=O)C1=C(O)C(=O)N(Cc2ccccc2)C1 yielded an inhibition of -9.58%.
For CC(=O)N[C@@H]1[C@@H](O)[C@H](O)[C@@H](CO)O[C@H]1O, the inhibition was -7.13%.

System: not listed separately
Assay: differential killing of epithelial or mesenchymal cells, primary screen, imaging, PC-3E GFP, TEM4-18 mCherry, co-culture (AID 1345086;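 active = compounds killing one labelled cell type while sparing the other, by normalised counts and ratio limits, not self-fluorescent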;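 also: normalised mesenchymal count divided by normalised epithelial count so high means epithelial killing; cells exposed to compound for 72 h before imaging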)
Conditions: imaging cell counts, at 1 µM, actives lie on both sides, counts scaled to control wells, 1 = unselective
For COc1cc(O)c(C(C)=O)c(OC)c1, the red/green cell ratio (normalised) was 0.74.
In the case of COc1c2ccoc2c(OC)c2oc(=O)ccc12, the red/green cell ratio (normalised) was 1.06.
For NC(Cn1ccc(=O)c(O)c1)C(=O)O (configuration not stated), the red/green cell ratio (normalised) was 1.1.
N#Cc1ccc2c(c1)N(CCCN1CCC(O)CC1)c1ccccc1S2 gave a red/green cell ratio (normalised) of 1.05.
Oc1cc(O)c2c(c1)O[C@H](c1cc(O)c(O)c(O)c1)[C@H](O)C2 showed a red/green cell ratio (normalised) of 1.12.
Work on O=c1[nH]c2cc(Cl)c(Cl)cc2[nH]c1=O yielded a red/green cell ratio (normalised) of 1.09.
In the case of O=C(O)CCCCCCCCCCCCC1C=CCC1 (configuration not stated), the red/green cell ratio (normalised) was 1.
CC(C)=CCc1c2c(c3occ(-c4ccc(O)c(O)c4)c(=O)c3c1O)C=CC(C)(C)O2 gave a red/green cell ratio (normalised) of 0.76.
COc1ccc([C@H]2Oc3cc(OC)cc(OC)c3C[C@H]2O)cc1 showed a red/green cell ratio (normalised) of 0.79.
COc1c(OC)c2occc2c2oc(=O)ccc12 gave a red/green cell ratio (normalised) of 0.97.
For NC1(C(=O)O)CCCC1, the red/green cell ratio (normalised) was 0.86.
In the case of COc1ccc(C(=O)CC(=O)O)c2c1C=CC(C)(C)O2, the red/green cell ratio (normalised) was 0.95.
Molecule COC1=CC(=O)C=C(OC)C1=O has a red/green cell ratio (normalised) of 0.91.
Work on CCOC(=O)[C@H](CCc1ccccc1)N[C@H](C)C(=O)N1C2CCCCC2C[C@H]1C(=O)O (some centres not stated) yielded a red/green cell ratio (normalised) of 0.91.
CON gave a red/green cell ratio (normalised) of 1.03.
COc1c2ccoc2nc2c(OC)c(OCC(O)C(C)(C)O)ccc12 (configuration not stated) gave a red/green cell ratio (normalised) of 0.91.
C=NC(C(=O)NC1C(=O)N2C1SC(C)(C)C2C(=O)O)c1ccccc1 (configuration not stated) gave a red/green cell ratio (normalised) of 1.12.
With O=C1C=CC(=C(c2ccc(O)cc2)c2ccc(O)cc2)C=C1 the red/green cell ratio (normalised) was 0.79.
COc1cc(OC)c2ccc(=O)oc2c1 gave a red/green cell ratio (normalised) of 1.1.
Molecule O=C1c2ccc(O)c(O)c2C(=O)c2c(O)ccc(O)c21 has a red/green cell ratio (normalised) of 1.12.
Work on COc1cc(C)c2c(=O)cc(-c3ccccc3)oc2c1 yielded a red/green cell ratio (normalised) of 0.85.
Work on Cc1cc(=O)oc2c(O)c(O)ccc12 yielded a red/green cell ratio (normalised) of 1.02.
With COc1ccc2c(c1)OC1(O)COc3cc(OC)c(OC)cc3C1=C2 (configuration not stated) the red/green cell ratio (normalised) was 1.07.
With O=C(O)c1cc(=O)c2cccc(O)c2[nH]1 the red/green cell ratio (normalised) was 1.29.
For C[C@]12CCC3c4ccc(OS(=O)(=O)O)cc4CCC3C1CC[C@H]2O (some centres not stated), the red/green cell ratio (normalised) was 0.87.
For O=C(O)c1cc2ccccc2[nH]1, the red/green cell ratio (normalised) was 1.04.
With NC1=NCCN1CC(=O)O the red/green cell ratio (normalised) was 0.92.
Molecule CC(C)[C@@H]1CC[C@@H](C)CC1=O has a red/green cell ratio (normalised) of 0.93.
In the case of COc1ccc2c(c1)OC/C(=C\c1ccc(OC)c(O)c1)C2=O, the red/green cell ratio (normalised) was 0.99.
In the case of CC(=O)c1c(O)c(C)c(O)c2c1OC1=CC(=O)C(C(C)=O)C(=O)C12C (configuration not stated), the red/green cell ratio (normalised) was 0.89.
For O=C(/C=C/c1ccccc1)c1ccc(O[C@@H]2O[C@H](CO)[C@@H](O)[C@H](O)[C@H]2O)cc1O, the red/green cell ratio (normalised) was 1.
In the case of CC(=O)N[C@@H]1[C@@H](O)[C@H](O)[C@@H](CO)O[C@H]1O, the red/green cell ratio (normalised) was 0.98.
